Compounds with a hit are over-represented: about 10% of the library has one in this group of screens.
G9a block = blocks human histone lysine methyltransferase G9a; G9a H3K9 monomethylation, AlphaScreen, 2 h; Q96KQ7; AID 504332; hit rate 8.8% among 350,000; Potency, µM (doses to about 102 µM), for the others: at the top dose activity, negative = inhibition, most hits filed as inhibitors; further: potency means the concentration at half of the fitted maximal effect; nearly all actives have a fitted effect of over 75% in size
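Enzyme 20 nM + cpd, 15 min RT; add b-H3K9 pep 500 nM / SAM 20 uM; 2 h RT; anti-H3K9me1 Ab 0.5 ug/mL + SA donor / anti-rabbit acceptor beads 20 ug/mL each, 10 min; AlphaScreen read.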
MmCpn inh = inhibitors of Methanococcus maripaludis chaperonin TRiC (MmCpn) | AID 504842 | Potency, µM (top dose mostly 76.9 µM), for inactives: at the highest dose activity, negative = inhibition, most hits filed as inhibitors | hit rate 0.031% among 330,000 | purified Mm-Cpn ATPase, ADP Transcreener TR-FRET; further: potency means the concentration at half of the fitted maximal effect; nearly all actives have a fitted effect of over 80% in size
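ATPase turnover read by TR-FRET ADP competition (Eu cryptate antibody/ADP-d2, 665/590 nm): 10uM ATP final, 25nM Mm-CPN final, 30 min 37degC after 10-min compound preincubation, pH 7.4 Tris/KCl/MgCl2/DTT buffer.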
PLK1 PBD inh = inhibitors of human PLK1 polo-box domain binding | AID 720504 | Plk1 PBD binding of FITC phosphopeptide, fluorescence polarization | P53350 | hit rate 2.8% among 360,000 | Potency, µM, for the others: max response, negative = inhibition, usual class: inhibitors; further: potency means the concentration at half of the fitted maximal effect; series mostly up to about 57 µM; nearly all actives have a fitted effect of over 65% in size
Target sequence (P53350 whole entry, looked up, the tested form may be a part): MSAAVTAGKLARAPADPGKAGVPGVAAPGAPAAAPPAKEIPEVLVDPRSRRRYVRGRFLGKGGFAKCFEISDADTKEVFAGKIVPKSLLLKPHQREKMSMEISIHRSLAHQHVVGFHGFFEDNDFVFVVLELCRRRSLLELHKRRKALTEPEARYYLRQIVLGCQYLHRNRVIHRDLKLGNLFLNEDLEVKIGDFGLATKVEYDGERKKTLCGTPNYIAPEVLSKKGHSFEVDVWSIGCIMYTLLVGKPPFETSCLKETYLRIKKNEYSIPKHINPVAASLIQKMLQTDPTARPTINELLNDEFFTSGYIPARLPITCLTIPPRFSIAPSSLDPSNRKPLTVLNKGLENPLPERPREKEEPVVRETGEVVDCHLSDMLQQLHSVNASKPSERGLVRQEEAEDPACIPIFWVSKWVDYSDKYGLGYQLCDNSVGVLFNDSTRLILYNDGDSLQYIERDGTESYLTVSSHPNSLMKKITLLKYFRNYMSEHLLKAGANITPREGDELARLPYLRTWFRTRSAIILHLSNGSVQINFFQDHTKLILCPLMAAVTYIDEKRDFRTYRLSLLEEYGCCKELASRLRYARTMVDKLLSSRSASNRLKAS
Sfp inh = Sfp phosphopantetheinyl transferase inhibition; Biochemical Sfp PPTase activity, qHTS; Potency, µM, for the others: largest response in the series, negative = inhibition, hits mostly inhibitors; hit rate 3.5% among 310,000; AID 1490;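 further: the enzyme is Sfp with the accession as filed and its product quenches rhodamine fluorescence; potency means the concentration at half of the fitted maximal effect; 0% = enzyme reaction without inhibitor and -100% = no enzyme wells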
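Step 1, compound plus 15 nM Sfp-PPTase, 15 min, room temperature. Step 2, add rhodamine-CoA (5 uM) and BHQ-2-YbbR (12.5 uM). Step 3, read 525/598 nm fluorescence at 0 and 30 min.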
VDR inhibitor = vitamin D3 receptor (human) inhibition; P11473; VDR-SRC2-3 peptide fluorescence polarization, 2 h; Potency, µM, inactives show max response, negative = inhibition, actives largely listed as inhibitors; hit rate 0.93% among 400,000; further: potency means the concentration at half of the fitted maximal effect
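Signal is fluorescence polarization, reporting how far test compounds block the interaction of VDR with the SRC2-3 coregulator peptide after a 2 h room-temperature incubation.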
CCT modulator = modulators of cytosolic chaperonin (CCT/TRiC) activity; purified chaperonin ATPase assay, HTRF ADP detection, 30 min; activity change, % (test concentration not listed), hits read low; hit rate 0.3% among 360,000; AID 651819; in the data active means activity change below about -30%
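We incubate TRiC, 40 or 20 nM final, with library compounds at 76 uM and 10 uM ATP for 30 min at 37 °C. ADP formed is detected with Transcreener HTRF reagents after 30 min at room temperature.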
An asterisk follows results filed as active; [ ] = another dose, or the depositor's remark. Unless noted, the call rests on the fitted dose curve; in most records, active means well fitted curve in the direction sought with a large enough effect; inconclusive means small, poorly fitted or top-dose-only effect, or another doubt; inactive means no such curve, though single readings can be large; an effect the other way counts as inactive or inconclusive. Unless noted, on the % scale 0 is the no-effect control and ±100 the full control effect.

How did CSc1cccc(NS(=O)(=O)c2ccc3[nH]cc(C(=O)N4CCCCCC4)c(=O)c3c2)c1 do in these assays?
G9a block: inconclusive; VDR inhibitor: -24%

Results for CCOc1cc(/C=C2/NC(=O)N(CC(=O)Nc3cccc(C)c3)C2=O)ccc1OC ?
G9a block: 21%; MmCpn inh: 0%; PLK1 PBD inh: -6%; Sfp inh: 1%; VDR inhibitor: 1%; CCT modulator: 1

How did CN1CCN(c2ncc3nc(-c4cccc(C#N)c4)c(=O)n(CCC#N)c3n2)CC1 do in these assays?
G9a block: 10%[0.501 µM]; Sfp inh: 9%; VDR inhibitor: 3%

How did CC(c1ccccc1)C1CC(=O)N(Cc2ccco2)C1=O (stereo unspecified) do in these assays?
G9a block: inconclusive; MmCpn inh: 0%; PLK1 PBD inh: -22%; Sfp inh: 22µM*; VDR inhibitor: -17%; CCT modulator: -1

How did O=C(O)c1ccccc1N=Nc1ccc(O)cc1 do in these assays?
PLK1 PBD inh: 30µM*; VDR inhibitor: inconclusive; CCT modulator: -3

How did Cc1ccc(C(=O)N2CCN(Cc3nc4sc5c(c4c(=O)[nH]3)CCCC5)CC2)cc1 do in these assays?
G9a block: -9%[59 µM]; MmCpn inh: 1%; PLK1 PBD inh: -9%; Sfp inh: 8%; VDR inhibitor: -16%; CCT modulator: 0

Results for Cc1c(C)n(CC(O)CN2CCCCC2)c2ccccc12 (stereo unspecified) ?
G9a block: inconclusive; MmCpn inh: 0%; PLK1 PBD inh: -12%; Sfp inh: -25%; VDR inhibitor: -9%; CCT modulator: 0

Results for CN1C(=O)C(=C2CCCCCC2)SC1=S ?
G9a block: 45µM*; MmCpn inh: -1%; PLK1 PBD inh: -26%; Sfp inh: 56µM*; VDR inhibitor: -6%; CCT modulator: -1

How did COc1ccc(C2CC(=O)c3cc(-c4nc(-c5cccc([N+](=O)[O-])c5)cs4)c(=O)n(-c4cccc(C)c4)c3C2)cc1 (stereo unspecified) do in these assays?
G9a block: 16µM*; VDR inhibitor: -16%

Results for CCOC(=O)c1noc2nc(C)n(CC(=O)Nc3cc(Cl)ccc3OC)c(=O)c12 ?
G9a block: 14%[59 µM]; VDR inhibitor: -7%

Results for COc1cc(NC(=O)Nn2cnnc2)cc(OC)c1OC ?
G9a block: 45µM*; MmCpn inh: 2%; PLK1 PBD inh: -16%; Sfp inh: 21%; VDR inhibitor: 2%; CCT modulator: 1

What do the screens show for `COc1ccc(-n2c(COc3ccc(C)cc3)n[nH]c2=S)cc1`?
MmCpn inh: -6%; PLK1 PBD inh: -1%; Sfp inh: -10%; VDR inhibitor: -1%; CCT modulator: -2

Results for O=C(c1cccs1)[C@@H]1[C@@H]2C(=O)N(Cc3ccc4c(c3)OCO4)C(=O)[C@@H]2C2c3ccccc3C=CN21 (stereo partly specified) ?
G9a block: inconclusive; MmCpn inh: -1%; Sfp inh: -3%

Results for CN(C)c1ccc(/C=C(\Cl)c2nc3ccccc3s2)cc1 ?
G9a block: 14µM*; MmCpn inh: 2%; PLK1 PBD inh: -3%; Sfp inh: inconclusive; VDR inhibitor: -21%; CCT modulator: 1

Results for CN=C(NC#N)SCC(=O)c1ccc(Cl)cc1Cl ?
G9a block: -6%; MmCpn inh: 0%; PLK1 PBD inh: -6%; Sfp inh: 1%; VDR inhibitor: 3%; CCT modulator: -38*

Results for CSc1nnc(-c2ccc(NC(N)=S)cc2)o1 ?
G9a block: 3%; MmCpn inh: -1%; PLK1 PBD inh: -6%; Sfp inh: 17%; VDR inhibitor: -24%; CCT modulator: 1

What do the screens show for `Cc1cccc2c1N(C(=O)c1ccco1)C(C)(C)c1ssc(=S)c1-2`?
G9a block: -13%[0.501 µM]; MmCpn inh: -1%; PLK1 PBD inh: -28%; Sfp inh: -18%; VDR inhibitor: -5%; CCT modulator: 0

Results for CC1CCN(c2nc3ccc(C(=O)N4CCN(Cc5ccc6c(c5)OCO6)CC4)cc3s2)CC1 ?
G9a block: 28µM*; MmCpn inh: 0%; PLK1 PBD inh: 2%; Sfp inh: 3%; VDR inhibitor: 1%; CCT modulator: 0
